The supplement of paper PMC10849652
Of roughly 7,900 targets only a part is listed; those with a hit were picked by preference. About 0.6% of all pairs of compound and target were hits. Unmarked numbers belong to inactive results.

Key:
Assay in all cases: log2 fold change, soluble protein after heating vs DMSO (PISA); higher = thermal stabilisation; K562 cells, 10 uM, 30 min; active = over 0.2 and 3.5 SD of the protein, either way, in both replicates (recomputed)
[1] = compound: CS(=O)(=O)c1ccc(-c2cnc(N)c(C(=O)Nc3ccccc3)n2)cc1
Method in brief: (§1)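 Soluble protein was quantified by TMTpro 16plex LC-MS/MS after channel sums were equalised. It was obtained as the supernatant after 21,000xg for 90 min from pooled aliquots of K562 cells (2×10^6 cells/mL, 10 μM compound, 30 min) heated for 3 min across 48°C-58°C and extracted in PBS with 0.5% NP-40 at 4°C. Thermal stability values are relative to control samples and come from duplicates. They are given as log2 fold changes.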

crizotinib = compound: C[C@@H](Oc1cc(-c2cnn(C3CCNCC3)c2)cnc1N)c1c(Cl)ccc(F)c1Cl [crizotinib]
Method in brief: as §1

[2] = compound: C[C@@H]1COCCN1C2=NC(=NC(=C2)C3(CC3)S(=O)(=O)C)C4=C5C=CNC5=CC=C4
Method in brief: as §1

[3] = compound: C[C@H](C1=CC=C(C=C1)C(=O)NC2=C3C=CNC3=NC=C2)N
Method in brief: as §1

duvelisib = compound: C[C@H](Nc1ncnc2nc[nH]c12)c1cc2cccc(Cl)c2c(=O)n1-c1ccccc1 [duvelisib]
Method in brief: as §1

gandotinib = compound: Cc1cc(Nc2cc(CN3CCOCC3)c3nc(C)c(Cc4ccc(Cl)cc4F)n3n2)n[nH]1 [gandotinib]
Method in brief: as §1

tozasertib = compound: Cc1cc(Nc2cc(N3CCN(C)CC3)nc(Sc3ccc(NC(=O)C4CC4)cc3)n2)n[nH]1 [tozasertib]
Method in brief: as §1

[4] = compound: Cc1cc(SCc2sc(-c3ccc(C(F)(F)F)cc3)nc2C)ccc1OCC(=O)O
Method in brief: as §1

doramapimod = compound: Cc1ccc(-n2nc(C(C)(C)C)cc2NC(=O)Nc2ccc(OCCN3CCOCC3)c3ccccc23)cc1 [doramapimod]
Method in brief: as §1

ispinesib = compound: Cc1ccc(C(=O)N(CCCN)[C@@H](c2nc3cc(Cl)ccc3c(=O)n2Cc2ccccc2)C(C)C)cc1 [ispinesib]
Method in brief: as §1

bafetinib = compound: Cc1ccc(NC(=O)c2ccc(CN3CC[C@H](N(C)C)C3)c(C(F)(F)F)c2)cc1Nc1nccc(-c2cncnc2)n1 [bafetinib]
Method in brief: as §1

[5] = compound: Cc1cccc(CC(=O)N2CCc3c2ccc(-c2cn(C)c4ncnc(N)c24)c3F)n1
Method in brief: as §1

nilotinib = compound: Cc1cn(-c2cc(NC(=O)c3ccc(C)c(Nc4nccc(-c5cccnc5)n4)c3)cc(C(F)(F)F)c2)cn1 [nilotinib]
Method in brief: as §1

[6] = compound: Cc1nc(Nc2n[nH]c3c2CN(C(=O)N[C@H](CN(C)C)c2ccccc2)C3(C)C)c2sccc2n1
Method in brief: as §1

dasatinib = compound: Cc1nc(Nc2ncc(C(=O)Nc3c(C)cccc3Cl)s2)cc(N2CCN(CCO)CC2)n1 [dasatinib]
Method in brief: as §1

[7] = compound: Cc1ncc(-c2ccnc(Nc3ccc(S(C)(=O)=O)cc3)n2)n1C(C)C
Method in brief: as §1

[8] = compound: Cn1cc(-c2ccc3c(c2)CCN3C(=O)Cc2cccc(C(F)(F)F)c2)c2c(N)ncnc21
Method in brief: as §1

[9] = compound: Cn1cc(-c2ccc3nnc(C(F)(F)c4ccc5ncccc5c4)n3n2)cn1
Method in brief: as §1

tipifarnib = compound: Cn1cncc1[C@@](N)(c1ccc(Cl)cc1)c1ccc2c(c1)c(-c1cccc(Cl)c1)cc(=O)n2C [tipifarnib]
Method in brief: as §1

mubritinib = compound: FC(F)(F)c1ccc(/C=C/c2nc(COc3ccc(CCCCn4ccnn4)cc3)co2)cc1 [mubritinib]
Method in brief: as §1

Chain of UniProt Q9NR45 (Q9NR45 whole entry, looked up): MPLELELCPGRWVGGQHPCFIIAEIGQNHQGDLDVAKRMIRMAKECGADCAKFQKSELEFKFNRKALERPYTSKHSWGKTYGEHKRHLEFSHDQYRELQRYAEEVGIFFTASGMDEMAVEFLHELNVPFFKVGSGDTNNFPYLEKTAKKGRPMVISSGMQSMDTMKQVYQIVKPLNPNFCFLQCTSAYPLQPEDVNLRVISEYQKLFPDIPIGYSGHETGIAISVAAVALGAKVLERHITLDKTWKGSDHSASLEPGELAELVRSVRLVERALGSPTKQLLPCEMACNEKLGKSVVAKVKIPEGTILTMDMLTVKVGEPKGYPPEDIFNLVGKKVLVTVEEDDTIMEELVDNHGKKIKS
Chain of UniProt O15118 (O15118 whole entry, looked up): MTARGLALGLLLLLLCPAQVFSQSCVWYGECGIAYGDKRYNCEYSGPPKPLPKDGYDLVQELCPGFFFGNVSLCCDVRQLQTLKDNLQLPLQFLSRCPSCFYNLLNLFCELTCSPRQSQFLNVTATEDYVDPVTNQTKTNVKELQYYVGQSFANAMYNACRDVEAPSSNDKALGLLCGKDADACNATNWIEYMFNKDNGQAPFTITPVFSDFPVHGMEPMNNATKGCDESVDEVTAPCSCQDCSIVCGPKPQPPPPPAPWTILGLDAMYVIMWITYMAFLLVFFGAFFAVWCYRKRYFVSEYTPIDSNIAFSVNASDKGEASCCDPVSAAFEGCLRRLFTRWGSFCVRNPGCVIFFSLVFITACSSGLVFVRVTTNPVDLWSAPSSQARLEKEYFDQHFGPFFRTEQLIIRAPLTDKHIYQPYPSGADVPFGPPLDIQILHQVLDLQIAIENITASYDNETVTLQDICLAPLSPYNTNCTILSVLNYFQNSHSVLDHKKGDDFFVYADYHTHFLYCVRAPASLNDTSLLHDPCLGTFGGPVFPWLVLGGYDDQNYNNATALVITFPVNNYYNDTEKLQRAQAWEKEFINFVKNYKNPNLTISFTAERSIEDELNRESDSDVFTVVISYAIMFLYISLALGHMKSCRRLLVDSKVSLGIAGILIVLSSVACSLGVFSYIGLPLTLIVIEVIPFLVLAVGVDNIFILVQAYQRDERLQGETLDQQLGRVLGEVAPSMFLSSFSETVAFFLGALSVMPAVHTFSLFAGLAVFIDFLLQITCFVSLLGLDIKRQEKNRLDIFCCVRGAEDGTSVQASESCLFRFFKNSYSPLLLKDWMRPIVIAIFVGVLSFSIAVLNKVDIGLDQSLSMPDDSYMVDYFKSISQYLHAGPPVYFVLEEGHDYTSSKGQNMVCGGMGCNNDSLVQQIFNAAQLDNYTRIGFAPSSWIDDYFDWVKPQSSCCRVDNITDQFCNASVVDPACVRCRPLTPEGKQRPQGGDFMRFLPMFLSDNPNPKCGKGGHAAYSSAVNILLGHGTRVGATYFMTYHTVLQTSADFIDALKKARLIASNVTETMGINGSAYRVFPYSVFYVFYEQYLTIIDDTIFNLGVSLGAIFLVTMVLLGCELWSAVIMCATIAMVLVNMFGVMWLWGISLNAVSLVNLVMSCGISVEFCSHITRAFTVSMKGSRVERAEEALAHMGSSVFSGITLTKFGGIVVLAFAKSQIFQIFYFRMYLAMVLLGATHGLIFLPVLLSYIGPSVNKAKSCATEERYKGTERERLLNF
Chain of UniProt Q96IV0 (Q96IV0 whole entry, looked up): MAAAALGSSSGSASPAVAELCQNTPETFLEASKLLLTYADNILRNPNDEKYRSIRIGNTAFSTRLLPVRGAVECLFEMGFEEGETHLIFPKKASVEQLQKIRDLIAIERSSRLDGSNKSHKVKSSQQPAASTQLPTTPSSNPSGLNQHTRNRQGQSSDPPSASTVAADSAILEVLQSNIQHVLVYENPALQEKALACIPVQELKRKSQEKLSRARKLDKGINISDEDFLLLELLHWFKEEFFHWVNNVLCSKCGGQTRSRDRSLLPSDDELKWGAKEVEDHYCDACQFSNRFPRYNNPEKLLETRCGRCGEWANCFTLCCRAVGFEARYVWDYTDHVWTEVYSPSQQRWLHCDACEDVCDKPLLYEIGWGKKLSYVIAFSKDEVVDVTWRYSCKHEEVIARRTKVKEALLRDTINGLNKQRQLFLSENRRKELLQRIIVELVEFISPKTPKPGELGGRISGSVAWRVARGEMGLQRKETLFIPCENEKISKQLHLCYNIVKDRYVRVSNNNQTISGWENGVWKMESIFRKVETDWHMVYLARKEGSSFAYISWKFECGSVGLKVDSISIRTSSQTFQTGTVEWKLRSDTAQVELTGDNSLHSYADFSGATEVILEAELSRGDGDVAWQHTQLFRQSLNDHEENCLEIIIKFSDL
Chain of UniProt O95747 (O95747 whole entry, looked up): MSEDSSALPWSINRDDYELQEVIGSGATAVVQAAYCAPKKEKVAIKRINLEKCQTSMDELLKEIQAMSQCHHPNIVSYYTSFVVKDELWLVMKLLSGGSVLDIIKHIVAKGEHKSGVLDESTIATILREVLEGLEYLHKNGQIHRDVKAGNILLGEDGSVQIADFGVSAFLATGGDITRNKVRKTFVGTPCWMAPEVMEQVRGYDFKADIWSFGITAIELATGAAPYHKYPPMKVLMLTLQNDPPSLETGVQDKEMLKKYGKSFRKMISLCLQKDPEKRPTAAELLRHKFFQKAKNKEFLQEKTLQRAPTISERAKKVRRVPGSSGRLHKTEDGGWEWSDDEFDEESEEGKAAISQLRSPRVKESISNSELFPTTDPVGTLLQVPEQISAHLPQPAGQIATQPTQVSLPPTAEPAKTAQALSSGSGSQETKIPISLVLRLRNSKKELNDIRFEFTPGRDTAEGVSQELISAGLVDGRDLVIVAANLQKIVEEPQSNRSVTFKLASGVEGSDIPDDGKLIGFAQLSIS
Chain of UniProt Q9BZQ8 (Q9BZQ8 whole entry, looked up): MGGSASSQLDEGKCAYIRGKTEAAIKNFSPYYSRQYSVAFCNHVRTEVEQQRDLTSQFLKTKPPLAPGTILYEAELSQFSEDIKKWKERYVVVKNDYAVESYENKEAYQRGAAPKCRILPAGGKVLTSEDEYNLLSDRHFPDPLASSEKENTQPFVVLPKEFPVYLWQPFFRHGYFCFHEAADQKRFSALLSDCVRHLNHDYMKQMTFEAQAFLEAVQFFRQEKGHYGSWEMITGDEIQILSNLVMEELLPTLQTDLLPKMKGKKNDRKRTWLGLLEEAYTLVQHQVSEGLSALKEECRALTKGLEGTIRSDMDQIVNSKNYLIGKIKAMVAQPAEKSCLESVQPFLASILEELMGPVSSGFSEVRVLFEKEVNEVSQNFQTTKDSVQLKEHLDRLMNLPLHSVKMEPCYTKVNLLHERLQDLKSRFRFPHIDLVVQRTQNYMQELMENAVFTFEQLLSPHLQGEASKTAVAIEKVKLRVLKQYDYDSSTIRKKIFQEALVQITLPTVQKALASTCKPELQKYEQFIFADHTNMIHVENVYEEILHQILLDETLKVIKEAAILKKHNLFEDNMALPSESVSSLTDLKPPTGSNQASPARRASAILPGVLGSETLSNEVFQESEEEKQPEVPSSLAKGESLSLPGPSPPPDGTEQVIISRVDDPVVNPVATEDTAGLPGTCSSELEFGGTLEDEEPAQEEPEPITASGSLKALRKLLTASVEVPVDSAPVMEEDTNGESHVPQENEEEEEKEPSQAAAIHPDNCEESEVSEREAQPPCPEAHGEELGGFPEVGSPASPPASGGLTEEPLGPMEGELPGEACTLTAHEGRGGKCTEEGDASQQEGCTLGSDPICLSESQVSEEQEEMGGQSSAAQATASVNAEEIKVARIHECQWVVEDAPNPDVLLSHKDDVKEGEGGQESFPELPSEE
Chain of UniProt Q8N573 (Q8N573 whole entry, looked up): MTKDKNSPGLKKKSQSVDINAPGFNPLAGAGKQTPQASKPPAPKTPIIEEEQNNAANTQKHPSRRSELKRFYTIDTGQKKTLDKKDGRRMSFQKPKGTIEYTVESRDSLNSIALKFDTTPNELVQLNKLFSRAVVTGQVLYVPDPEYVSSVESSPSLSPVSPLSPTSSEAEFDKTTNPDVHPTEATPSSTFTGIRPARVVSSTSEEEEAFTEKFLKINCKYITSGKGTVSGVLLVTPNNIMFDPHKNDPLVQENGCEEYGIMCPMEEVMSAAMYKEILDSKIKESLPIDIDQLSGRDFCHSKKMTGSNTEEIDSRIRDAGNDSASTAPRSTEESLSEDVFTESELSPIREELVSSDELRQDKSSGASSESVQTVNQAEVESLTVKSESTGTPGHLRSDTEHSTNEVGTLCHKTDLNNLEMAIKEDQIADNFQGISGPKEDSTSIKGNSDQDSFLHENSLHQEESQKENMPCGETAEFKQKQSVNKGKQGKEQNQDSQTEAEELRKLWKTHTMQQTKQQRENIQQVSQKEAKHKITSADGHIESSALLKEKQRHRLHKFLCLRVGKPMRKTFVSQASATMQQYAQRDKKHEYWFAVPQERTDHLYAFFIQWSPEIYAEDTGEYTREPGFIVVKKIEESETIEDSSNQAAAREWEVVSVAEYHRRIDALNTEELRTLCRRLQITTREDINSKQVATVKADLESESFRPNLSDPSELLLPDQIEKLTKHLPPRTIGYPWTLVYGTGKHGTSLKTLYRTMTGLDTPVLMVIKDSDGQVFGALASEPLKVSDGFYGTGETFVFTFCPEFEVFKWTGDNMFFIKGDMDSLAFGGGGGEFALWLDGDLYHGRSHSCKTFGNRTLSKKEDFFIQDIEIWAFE
Chain of UniProt Q15102 (Q15102 whole entry, looked up): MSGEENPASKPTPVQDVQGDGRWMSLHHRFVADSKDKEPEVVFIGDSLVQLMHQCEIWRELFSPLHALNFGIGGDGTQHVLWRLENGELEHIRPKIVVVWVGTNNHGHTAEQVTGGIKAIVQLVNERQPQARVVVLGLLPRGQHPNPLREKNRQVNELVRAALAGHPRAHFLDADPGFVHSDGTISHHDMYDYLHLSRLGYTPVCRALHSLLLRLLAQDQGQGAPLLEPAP

Row | Target | log2 fold change [1] | log2 fold change (crizotinib) | log2 fold change [2] | log2 fold change [3] | log2 fold change (duvelisib) | log2 fold change (gandotinib) | log2 fold change (tozasertib) | log2 fold change [4] | log2 fold change (doramapimod) | log2 fold change (ispinesib) | log2 fold change (bafetinib) | log2 fold change [5] | log2 fold change (nilotinib) | log2 fold change [6] | log2 fold change (dasatinib) | log2 fold change [7] | log2 fold change [8] | log2 fold change [9] | log2 fold change (tipifarnib) | log2 fold change (mubritinib)
1 | OXSR1 (UniProt O95747) | 0.031 | -0.127 | 0.021 | 0.011 | 0.037 | -0.096 | -0.013 | 0.095 | 0.011 | -0.055 | -0.014 | -0.012 | -0.083 | -0.029 | -0.179 | 0.031 | 0.038 | 0.005 | -0.117 | -0.05
2 | MNAT1 (UniProt P51948) | 0.007 | 0.02 | -0.068 | -0.036 | 0.007 | 0.024 | 0.015 | 0.005 | -0.057 | 0.089 | -0.072 | 0.011 | -0.033 | 0.023 | -0.002 | -0.031 | 0.018 | 0 | 0.025 | 0.032
3 | NDUFS7 (UniProt O75251) | 0.013 | -0.109 | 0.029 | -0.019 | 0.053 | -0.108 | -0.046 | 0.013 | -0.02 | -0.114 | -0.047 | 0.06 | -0.03 | 0.021 | 0.01 | -0.007 | 0.034 | 0.036 | -0.035 | 0.095
4 | NPC1 (UniProt O15118) | 0.016 | -0.132 | 0.024 | -0.102 | 0.043 | 0.015 | -0.04 | -0.038 | -0.087 | -0.148 | -0.211 (active) | -0.02 | 0.024 | -0.017 | -0.001 | 0.05 | 0.004 | 0.012 | 0.038 | -0.027
5 | NDUFA9 (UniProt Q16795) | 0.007 | -0.139 | 0.079 | 0.022 | 0.006 | -0.115 | -0.038 | 0.052 | -0.031 | -0.122 | -0.019 | 0.033 | -0.056 | 0.005 | -0.127 | 0.012 | 0.002 | -0.007 | -0.033 | 0.223 (active)
6 | MKNK1 (UniProt Q9BUB5) | 0.038 | -0.082 | -0.039 | 0.31 (active) | 0.031 | 0.038 | 0.085 | 0.057 | 0.054 | -0.03 | 0.088 | 0.057 | 0 | 0.059 | -0.115 | -0.04 | 0.117 | -0.183 | -0.101 | 0.03
7 | NCAPG (UniProt Q9BPX3) | 0.029 | -0.031 | 0.034 | 0.034 | 0.073 | -0.144 | 0.115 | 0.071 | -0.077 | -0.01 | 0.076 | 0.06 | -0.032 | -0.07 | -0.085 | 0.065 | -0.016 | 0.012 | -0.142 | -0.003
8 | MTHFS (UniProt P49914) | 0.103 | -0.026 | 0.117 | -0.098 | -0.023 | -0.021 | 0 | 0.037 | 0.013 | 0.046 | 0.074 | 0.014 | 0.154 | 0.045 | -0.094 | 0.003 | 0.032 | -0.008 | 0.001 | 0.045
9 | OXR1 (UniProt Q8N573) | 0.02 | -0.074 | 0.014 | -0.048 | 0.063 | 0 | 0.021 | -0.011 | 0.001 | -0.095 | -0.098 | -0.063 | 0.079 | -0.004 | -0.034 | -0.023 | 0.081 | 0.013 | -0.038 | 0.05
10 | NIBAN1 (UniProt Q9BZQ8) | 0.02 | -0.296 | 0.014 | 0.097 | 0.017 | -0.143 | -0.003 | 0.116 | 0.001 | -0.148 | -0.013 | 0.121 | -0.041 | -0.383 (active) | -0.14 | -0.057 | 0.001 | -0.035 | -0.04 | 0.013
11 | NFATC2 (UniProt Q13469) | 0 | -0.154 | -0.175 | 0 | 0.003 | 0.048 | 0.02 | 0.024 | 0.027 | -0.18 | 0.006 | 0.066 | -0.135 | -0.341 | -0.213 | -0.445 (active) | -0.025 | -0.075 | -0.029 | -0.124
12 | PAFAH1B3 (UniProt Q15102) | 0.059 | 0.041 | 0.165 | -0.039 | 0.123 | -0.062 | -0.035 | 0.031 | -0.009 | 0.014 | 0.003 | 0.058 | 0.008 | -0.031 | -0.065 | -0.011 | 0.192 | 0.039 | -0.163 | 0.075
13 | MRPS22 (UniProt P82650) | -0.014 | 0.037 | 0.086 | 0.055 | 0.043 | 0.008 | 0.004 | 0.081 | 0.002 | -0.258 (active) | 0.233 | 0.137 | -0.21 | 0.044 | -0.024 | 0.012 | 0.003 | 0.017 | -0.11 | 0.15
14 | NGLY1 (UniProt Q96IV0) | 0.017 | -0.079 | -0.01 | 0.093 | 0.028 | -0.043 | 0.048 | 0.032 | 0.001 | -0.059 | 0.039 | 0.055 | -0.068 | -0.038 | -0.064 | 0.021 | -0.009 | -0.034 | -0.067 | -0.062
15 | NANS (UniProt Q9NR45) | -0.074 | 0.026 | 0.052 | -0.098 | 0.02 | -0.03 | 0.043 | 0.001 | -0.006 | 0.074 | 0.04 | 0.05 | 0.069 | -0.007 | -0.018 | -0.018 | 0.05 | -0.017 | -0.067 | -0.023
16 | MLX (UniProt Q9UH92) | -0.038 | -0.188 | 0.092 | -0.001 | -0.131 | -0.239 | -0.043 | 0.115 | 0.03 | -0.186 | -0.022 | 0.094 | -0.11 | -0.01 | 0.008 | -0.11 | -0.054 | -0.097 | -0.122 | -0.061
